Reference: PubChem BioAssay (NCI)
About 79,000 compounds went through this panel and 15% of them were active in at least one assay; those are over-represented in the sample as a whole. A number with no mark means an inactive call. Calls of active or inactive are those of the source. No stated cut-off is given here; in the data, active means growth inhibition above about 70%; inactive means the rest.

Experiments:
[1] = NCI Yeast Anticancer Drug Screen. Data for the rad52 strain (AID 147);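 further: 0% = growth of vehicle-treated control cultures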; conditions: S. cerevisiae rad52 mutant growth inhibition, hits give high values
In short: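 Read-out: growth inhibition versus vehicle-treated controls. Cells were a DNA repair-deficient yeast strain treated with compounds.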

[2] = NCI Yeast Anticancer Drug Screen. Data for the wt1 strain (AID 149);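 further: 0% = growth of vehicle-treated wt1 cultures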; conditions: S. cerevisiae wt1 strain (SPY 50644) growth inhibition, hits give high values
In short: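 The wt1 strain was treated with compounds, and growth was compared with vehicle-treated cultures to give inhibition.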

[3] = NCI Yeast Anticancer Drug Screen. Data for the rad50EPP+ strain (AID 151);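 further: 0% = growth of vehicle-treated control cultures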; conditions: S. cerevisiae rad50 mutant strain, hits give high values
In short: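 Growth inhibition read against vehicle controls in rad50EPP+ yeast, a strain altered in DNA damage repair, after compound exposure.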

[4] = NCI Yeast Anticancer Drug Screen. Data for the mgt1 strain (AID 153); conditions: S. cerevisiae mgt1 mutant growth inhibition, hits give high values
In short: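 mgt1 yeast grown with test compound; read-out is growth inhibition versus vehicle-treated cultures.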

[5] = NCI Yeast Anticancer Drug Screen. Data for the rad50 strain (AID 155);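 further: 0% = growth of vehicle-only cultures of the same strain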; conditions: S. cerevisiae rad50 strain growth inhibition, hits give high values
In short: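 Cells are treated with compound, grown, and their growth is then scored against vehicle-only cultures of the same repair-deficient yeast strain.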

[6] = NCI Yeast Anticancer Drug Screen. Data for the mec2-1 strain (AID 157); conditions: S. cerevisiae mec2-1 strain, hits give high values
In short: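 Yeast mec2-1 mutant treated with compound. Readout: growth inhibition vs vehicle controls.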

[7] = NCI Yeast Anticancer Drug Screen. Data for the rad14 strain (AID 159);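 further: 0% = growth of vehicle-treated control cultures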; conditions: S. cerevisiae rad14 strain growth inhibition, hits give high values
In short: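 Readout: yeast growth inhibition, referenced to vehicle-only cultures. Strain bears a defined alteration in DNA damage repair.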

[8] = NCI Yeast Anticancer Drug Screen. Data for the sgs1 mgt1 strain (AID 161);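 further: 0% = growth of cultures given vehicle only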; conditions: S. cerevisiae sgs1 mgt1 strain, hits give high values
In short: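 Read-out: growth inhibition vs vehicle controls. Cells: mutant yeast strain deficient in DNA damage repair.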

[9] = NCI Yeast Anticancer Drug Screen. Data for the cln2 rad14 strain (AID 165);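 further: 0% = growth equal to vehicle treated cultures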; conditions: S. cerevisiae cln2 rad14 strain, hits give high values
In short: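 cln2 rad14 yeast strain; compound exposure; growth inhibition read vs vehicle controls.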

[10] = NCI Yeast Anticancer Drug Screen. Data for the bub3 strain (AID 167); conditions: S. cerevisiae bub3 mutant strain, hits give high values
In short: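 Part of a panel of yeast mutants defective in DNA damage repair or cell cycle regulation. Each strain is grown with compound, and inhibition is calculated relative to solvent-treated cultures.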

[11] = NCI Yeast Anticancer Drug Screen. Data for the wt2 strain (AID 169);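 further: 0% = growth of vehicle-treated yeast cultures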; conditions: S. cerevisiae wt2 strain growth inhibition, hits give high values
In short: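 Read-out: growth inhibition versus vehicle-treated control cultures after compound exposure of the yeast strain.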

[12] = NCI Yeast Anticancer Drug Screen. Data for the mlh1 strain (AID 171);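 further: 0% = growth of vehicle-treated control cultures of the same strain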; conditions: S. cerevisiae mlh1 strain growth inhibition, hits give high values
In short: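 Read-out: growth inhibition versus vehicle controls. Strain: engineered yeast with a defined DNA repair or cell cycle defect, compound-treated.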

[13] = NCI Yeast Anticancer Drug Screen. Data for the sgs1 strain (AID 173);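 further: 0% = growth of vehicle-only control cultures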; conditions: S. cerevisiae sgs1 mutant, hits give high values
In short: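 Read-out: yeast growth inhibition relative to vehicle controls, following compound exposure of a strain with a defined DNA repair/cell cycle alteration.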

[14] = NCI Yeast Anticancer Drug Screen. Data for the mlh1 rad18 strain (AID 175); conditions: S. cerevisiae mlh1 rad18 strain growth inhibition, hits give high values
In short: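 Yeast w/ defined DNA-repair lesions; compound exposure; growth vs vehicle controls → % inhibition.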

[15] = NCI Yeast Anticancer Drug Screen. Data for the rad18 strain (AID 177); conditions: S. cerevisiae rad18 mutant growth inhibition, hits give high values
In short: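 Readout: growth inhibition vs vehicle controls. Cells: genetically altered yeast strain, DNA repair defect.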

[16] = at 5.0 µM (retest, dose inferred, filed as 0.5)
[17] = at 50.0 µM (retest, dose inferred, filed as 5.0)

Clc1cccc(C(Nc2nncs2)Nc2nncs2)c1Cl
growth inhibition ([1]; at 1.2 µM): -1%
growth inhibition ([1]; at 3.7 µM): 2%
growth inhibition ([1]; at 11.0 µM): 9%
growth inhibition ([1]; at 33.0 µM): 28%
growth inhibition ([1]; at 100.0 µM): 70% (active)
growth inhibition ([2]; at 1.2 µM): -2%
growth inhibition ([2]; at 3.7 µM): -1%
growth inhibition ([2]; at 11.0 µM): 0%
growth inhibition ([2]; at 33.0 µM): 11%
growth inhibition ([2]; at 100.0 µM): 34%
growth inhibition ([3]; at 1.2 µM): -1%
growth inhibition ([3]; at 3.7 µM): 4%
growth inhibition ([3]; at 11.0 µM): 14%
growth inhibition ([3]; at 33.0 µM): 47%
growth inhibition ([3]; at 100.0 µM): 92% (active)
growth inhibition ([4]; at 1.2 µM): 0%
growth inhibition ([4]; at 3.7 µM): 0%
growth inhibition ([4]; at 11.0 µM): 0%
growth inhibition ([4]; at 33.0 µM): 12%
growth inhibition ([4]; at 100.0 µM): 49%
growth inhibition ([5]; at 1.2 µM): 4%
growth inhibition ([5]; at 3.7 µM): 48%
growth inhibition [5, 16]: 0%
growth inhibition ([5]; at 11.0 µM): 22%
growth inhibition ([5]; at 33.0 µM): 42%
growth inhibition [5, 17]: 37%
growth inhibition ([5]; at 50.0 µM): 51.1%
growth inhibition ([5]; at 100.0 µM): 83% (active)
growth inhibition ([6]; at 1.2 µM): -1%
growth inhibition ([6]; at 3.7 µM): 4%
growth inhibition [6, 16]: 1%
growth inhibition ([6]; at 11.0 µM): 7%
growth inhibition ([6]; at 33.0 µM): 19%
growth inhibition [6, 17]: 29%
growth inhibition ([6]; at 50.0 µM): 20.7%
growth inhibition ([6]; at 100.0 µM): 51%
growth inhibition ([7]; at 1.2 µM): -2%
growth inhibition ([7]; at 3.7 µM): -2%
growth inhibition ([7]; at 11.0 µM): 2%
growth inhibition ([7]; at 33.0 µM): 19%
growth inhibition ([7]; at 100.0 µM): 71% (active)
growth inhibition [8, 16]: 1%
growth inhibition [8, 17]: 50%
growth inhibition ([8]; at 50.0 µM): 66.5%
growth inhibition [9, 16]: -3%
growth inhibition [9, 17]: 25%
growth inhibition ([9]; at 50.0 µM): -2.6%
growth inhibition ([10]; at 1.2 µM): 0%
growth inhibition ([10]; at 3.7 µM): 0%
growth inhibition [10, 16]: -6%
growth inhibition ([10]; at 11.0 µM): 0%
growth inhibition ([10]; at 33.0 µM): 12%
growth inhibition [10, 17]: 14%
growth inhibition ([10]; at 50.0 µM): -20.6%
growth inhibition ([10]; at 100.0 µM): 77% (active)
growth inhibition ([11]; at 1.2 µM): -2%
growth inhibition ([11]; at 3.7 µM): 8%
growth inhibition ([11]; at 11.0 µM): 1%
growth inhibition ([11]; at 33.0 µM): 19%
growth inhibition ([11]; at 100.0 µM): 54%
growth inhibition ([12]; at 1.2 µM): -1%
growth inhibition ([12]; at 3.7 µM): 0%
growth inhibition ([12]; at 11.0 µM): 3%
growth inhibition ([12]; at 33.0 µM): 16%
growth inhibition ([12]; at 100.0 µM): 49%
growth inhibition ([13]; at 1.2 µM): -1%
growth inhibition ([13]; at 3.7 µM): 3%
growth inhibition ([13]; at 11.0 µM): 16%
growth inhibition ([13]; at 33.0 µM): 51%
growth inhibition ([13]; at 100.0 µM): 86% (active)
growth inhibition [14, 16]: 3%
growth inhibition [14, 17]: 57%
growth inhibition ([14]; at 50.0 µM): 55.3%
growth inhibition ([15]; at 1.2 µM): -4%
growth inhibition ([15]; at 3.7 µM): 6%
growth inhibition ([15]; at 11.0 µM): 14%
growth inhibition ([15]; at 33.0 µM): 42%
growth inhibition ([15]; at 100.0 µM): 87% (active)

CNC(=O)OCc1c(COC(=O)NC)c(-c2ccc(-c3ccccc3)cc2)n(C)c1C
growth inhibition ([1]; at 1.2 µM): -36%
growth inhibition ([1]; at 3.7 µM): -41%
growth inhibition ([1]; at 11.0 µM): -27%
growth inhibition ([1]; at 33.0 µM): 26%
growth inhibition ([1]; at 100.0 µM): 68%
growth inhibition ([2]; at 1.2 µM): -7%
growth inhibition ([2]; at 3.7 µM): -16%
growth inhibition ([2]; at 11.0 µM): -12%
growth inhibition ([2]; at 33.0 µM): 10%
growth inhibition ([2]; at 100.0 µM): 23%
growth inhibition ([3]; at 1.2 µM): -33%
growth inhibition ([3]; at 3.7 µM): -31%
growth inhibition ([3]; at 11.0 µM): -28%
growth inhibition ([3]; at 33.0 µM): -14%
growth inhibition ([3]; at 100.0 µM): -1%
growth inhibition ([4]; at 1.2 µM): -11%
growth inhibition ([4]; at 3.7 µM): -5%
growth inhibition ([4]; at 11.0 µM): -6%
growth inhibition ([4]; at 33.0 µM): 2%
growth inhibition ([4]; at 100.0 µM): 10%
growth inhibition ([5]; at 1.2 µM): -46%
growth inhibition ([5]; at 3.7 µM): -15%
growth inhibition [5, 16]: 25%
growth inhibition ([5]; at 11.0 µM): -26%
growth inhibition ([5]; at 33.0 µM): 16%
growth inhibition [5, 17]: 85% (active)
growth inhibition ([5]; at 50.0 µM): 64%
growth inhibition ([5]; at 100.0 µM): 70% (active)
growth inhibition ([6]; at 1.2 µM): -17%
growth inhibition ([6]; at 3.7 µM): -18%
growth inhibition [6, 16]: 16%
growth inhibition ([6]; at 11.0 µM): 3%
growth inhibition ([6]; at 33.0 µM): -8%
growth inhibition [6, 17]: 46%
growth inhibition ([6]; at 50.0 µM): 13.4%
growth inhibition ([6]; at 100.0 µM): 1%
growth inhibition ([7]; at 1.2 µM): -13%
growth inhibition ([7]; at 3.7 µM): -13%
growth inhibition ([7]; at 11.0 µM): -21%
growth inhibition ([7]; at 33.0 µM): 13%
growth inhibition ([7]; at 100.0 µM): 75% (active)
growth inhibition [8, 16]: -5%
growth inhibition [8, 17]: 25%
growth inhibition ([8]; at 50.0 µM): -2.7%
growth inhibition [9, 16]: 24%
growth inhibition [9, 17]: 56%
growth inhibition ([9]; at 50.0 µM): -6.8%
growth inhibition ([10]; at 1.2 µM): -10%
growth inhibition ([10]; at 3.7 µM): -15%
growth inhibition [10, 16]: -8%
growth inhibition ([10]; at 11.0 µM): -15%
growth inhibition ([10]; at 33.0 µM): 0%
growth inhibition [10, 17]: 23%
growth inhibition ([10]; at 50.0 µM): -13.5%
growth inhibition ([10]; at 100.0 µM): -1%
growth inhibition ([11]; at 1.2 µM): -30%
growth inhibition ([11]; at 3.7 µM): -29%
growth inhibition ([11]; at 11.0 µM): -15%
growth inhibition ([11]; at 33.0 µM): -27%
growth inhibition ([11]; at 100.0 µM): 23%
growth inhibition ([12]; at 1.2 µM): -1%
growth inhibition ([12]; at 3.7 µM): 10%
growth inhibition ([12]; at 11.0 µM): -11%
growth inhibition ([12]; at 33.0 µM): 11%
growth inhibition ([12]; at 100.0 µM): -1%
growth inhibition ([13]; at 1.2 µM): -26%
growth inhibition ([13]; at 3.7 µM): -25%
growth inhibition ([13]; at 11.0 µM): -32%
growth inhibition ([13]; at 33.0 µM): -26%
growth inhibition ([13]; at 100.0 µM): 59%
growth inhibition [14, 16]: 24%
growth inhibition [14, 17]: 75% (active)
growth inhibition ([14]; at 50.0 µM): 58.8%
growth inhibition ([15]; at 1.2 µM): -25%
growth inhibition ([15]; at 3.7 µM): -42%
growth inhibition ([15]; at 11.0 µM): -61%
growth inhibition ([15]; at 33.0 µM): -42%
growth inhibition ([15]; at 100.0 µM): 52%
